# Source: PubChem BioAssay (NCI)
# About 79,000 compounds went through this panel and 15% of them were active in at least one assay; those are over-represented in the sample as a whole. Unmarked numbers belong to inactive results. Activity calls are given as the source filed them. Cut-off read from the data, not from the text of the source: active = growth inhibition above about 70%; inactive = the rest.
# Columns and labels:
# [1] = NCI Yeast Anticancer Drug Screen. Data for the rad50 strain (AID 155);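 note: 0% = growth of vehicle-only cultures of the same strain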; settings: S. cerevisiae rad50 strain growth inhibition; at 50.0 µM; active compounds read high
# In short: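 Yeast carrying a defined DNA repair defect were exposed to test compounds, and growth was compared with vehicle-treated controls to give percent inhibition.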
# [2] = NCI Yeast Anticancer Drug Screen. Data for the mec2-1 strain (AID 157); settings: S. cerevisiae mec2-1 strain, at 50.0 µM, active compounds read high
# In short: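 Compounds were applied to mec2-1 yeast cells. Their growth was then compared with that of vehicle-treated cultures to give growth inhibition.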
# [3] = NCI Yeast Anticancer Drug Screen. Data for the sgs1 mgt1 strain (AID 161);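 note: 0% = growth of cultures given vehicle only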; settings: S. cerevisiae sgs1 mgt1 strain, at 50.0 µM, active compounds read high
# In short: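 Yeast cells carrying a defined DNA-repair defect were exposed to test compounds. Growth inhibition was measured relative to vehicle-treated controls.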
# [4] = NCI Yeast Anticancer Drug Screen. Data for the cln2 rad14 strain (AID 165);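 note: 0% = growth equal to vehicle treated cultures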; settings: S. cerevisiae cln2 rad14 strain, at 50.0 µM, active compounds read high
# In short: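 Strain: cln2 rad14 yeast, altered in cell cycle control and DNA damage repair. Read-out: growth inhibition vs vehicle.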
# [5] = NCI Yeast Anticancer Drug Screen. Data for the bub3 strain (AID 167); settings: S. cerevisiae bub3 mutant strain, at 50.0 µM, active compounds read high
# In short: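 Compounds were applied to a genetically altered yeast strain carrying a cell-cycle control defect. Growth inhibition was scored against vehicle-treated controls.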
# [6] = NCI Yeast Anticancer Drug Screen. Data for the mlh1 rad18 strain (AID 175); settings: S. cerevisiae mlh1 rad18 strain growth inhibition; at 50.0 µM; active compounds read high
# In short: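 A repair-deficient yeast strain is exposed to test compound, and growth is scored relative to vehicle-treated controls.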
Compound,growth inhibition [1],growth inhibition [2] [%],growth inhibition [3] [%],growth inhibition [4] [%],growth inhibition [5] [%],growth inhibition [6]
O=C(c1cccc([N+](=O)[O-])c1)c1cccs1,6.6%,-7.2,-9.05,4.3,-5.2,-4.05%
CCc1ccc(-c2c(-c3ccccc3)c(-c3ccccc3)c(-c3ccccc3)c(-c3ccccc3)c2-c2ccccc2)cc1,31.1%,6.3,21.9,26.1,-6.3,30.9%
Cc1cc(C[C@H]2O[C@@H]3OC(C)(C)O[C@@H]3[C@H]3OC(C)(C)O[C@H]32)c2ccccc2n1,-4.6%,12,19.9,-4.2,9.1,17.6%
CC1OC(c2cccc([N+](=O)[O-])c2)OCC1(C)C (centres undefined),-14.7%,-19.4,-4.9,-32.6,15.1,-16.6%
COc1ccc(CC2COC(=O)[C@@H]2Cc2ccc(O)cc2)cc1OC (some centres undefined),-32.9%,-43.5,-14.1,-2.85,4,-7.55%
CCOc1ccc(Nc2ncnc3sc4c(c23)CCCC4)cc1,10.3%,-1,-1.15,12.7,17.2,8.9%
O=C1C2C3CC(C4C5C=CC(C5)C34)C2C2C3CC(C12)C1C2C=CC(C2)C31 (centres undefined),-19.1%,-15.9,-24,17.8,-9.15,-24.4%
CCOc1cccc(OCC)c1C,-4.55%,-17.4,-2.55,11.3,-9,14.9%
Cc1cccc2c1C(=O)C(C1OC(=O)c3ccccc31)C2 (centres undefined),7.15%,9.75,1.5,-31,13.5,-12.4%
O=C1c2cc(F)ccc2-c2c(F)cc(F)cc21,19.9%,-6.4,-2.1,40.5,-3.85,-8.8%
CCCCCCCCCCCCCCOc1ccc(Sc2ccc([N+](=O)[O-])cc2)cc1,40.8%,-0.1,46,-5,5.8,26.8%
COc1cccc(C(=O)NCCNCCNC(=O)c2cccc(OC)c2OC)c1OC,-0.8%,0.7,-3.95,-6.6,-1.75,-2.35%
Cc1ccc(NC(=O)Nc2ccc(Cl)cc2)c(C)c1,-12.8%,-6,1.65,-28.6,5.6,-0.65%
CCN(c1ccccc1)S(=O)(=O)c1ccc(Oc2ccccc2)c(N)c1,27.2%,-18.9,16.9,12.5,36.5,-10.8%
C1CCCCC/C2=C(\CCCC1)CSCCCS2,-25.8%,-19.9,-16.1,-14.6,0.55,-36.5%
Nc1ncnc2c1ncn2C1OC(CSCc2ccc(Cl)cc2)C(O)C1O (centres undefined),26.6%,10.8,15.4,10.6,58.7,22.2%
COc1c2c(c(OC)c3c(=O)c4ccccc4[nH]c13)OCO2,12.6%,-8.85,26.9,-2.25,18.2,22.9%
CCNC(=S)N/N=C/c1cc(OC)ccc1O,-11.7%,23.4,0.2,11,23.1,-13.9%
Cc1ccc(NCCN)c2c(=O)c3cc(O)ccc3sc12,86% (active),32.3,40.4,25.1,9.65,86.7% (active)
COC1CC(NC(C)=O)C(OC(C)=O)C(CN=[N+]=[N-])O1 (centres undefined),5.1%,9.3,8,-11.4,-10.2,6.4%
COC(=O)c1c(C(=O)OC)c(C(c2ccccc2)c2ccccc2)n(-c2ccccc2)c1Cl,-17.6%,-21.1,0.6,0.65,-18.3,1.2%
C/C(=N\NC(=S)N1CCC(c2ccccc2)CC1)c1ccccn1,-24.3%,3.95,0.25,-22.4,4.65,13.8%

Compound,growth inhibition [1],growth inhibition [2] [%],growth inhibition [3] [%],growth inhibition [4] [%],growth inhibition [5] [%],growth inhibition [6]
COC(=O)CC(=O)C[P+](c1ccccc1)(c1ccccc1)c1ccccc1,6.5%,-19.1,14.8,18.4,-18.1,5.4%
Cc1ccc2[nH]c(=O)cc(C(F)(F)F)c2c1,13.2%,6.35,5.4,-2.1,-15.2,21.7%
CC1OC(CC(=O)O)CC2=C1C(=O)c1c(O)cccc1C2=O (centres undefined),-6.3%,-8.3,17.2,0.6,-14.2,10.2%
O=C(Nc1cccc([N+](=O)[O-])c1)Nc1ccccc1F,11.7%,10,14.1,10.5,19.2,9.55%
CCN(CC)c1ccc(/C=N/NC(=O)NN)cc1,4.35%,-20.9,-15.4,-13.1,-7.95,-5.3%
Cc1ccc(C)n1N(c1ccccc1)c1ccccc1,-13.6%,7.1,2.65,-36.4,21.6,9.1%
O=C1COC(=O)/C1=C/c1ccccc1,-0.4%,-7.85,-4.75,2.3,-15.8,-1.05%
CC1=Nc2ccc(C)cc2N=C(C)C1,11.4%,4.1,7.2,-29.4,22.4,-1.6%
Nc1nc(-c2ccccc2)nc(-c2ccccc2)n1,-2.95%,-7.05,-8.4,-14.2,-21.7,-16.4%
COc1cccc2c1C(=O)c1c(O)c3c(c(O)c1C2=O)C[C@@](O)(c1csc(-c2ccncc2)n1)C[C@@H]3OC1CC(N)C(O)C(C)O1 (some centres undefined),22.8%,15.4,17.2,32.2,-2.25,25.8%
CCCCSC(CC(O)C(O)COC(=O)c1ccc([N+](=O)[O-])cc1)SCCCC (centres undefined),-12.1%,1.95,2.7,13,-4.85,-5.85%
CCCC1=C(CC)C(C(=O)Nc2c(C)cccc2C)=NC(S)N1 (centres undefined),-11.8%,-15.6,0.65,14.5,1.15,-19.1%
CCCCCCCCCCCCCCCCCC(=O)c1ccc(OC)c(OC)c1,-14.8%,-12.8,-31.1,-37.5,-24.4,-1.25%
Cc1cccc(C)c1NC(=S)/N=C/C1=C(O)c2ccccc2C1=O,-36.8%,-17.2,-10.2,13.8,-7.5,23.6%
O=c1[nH]c(=O)c2nc[nH]c(=O)c2[nH]1,-8.55%,-8.45,-4.2,-3.55,-11.6,-13.2%
CCOc1ccccc1NC(=O)CC(C)=O,14.3%,20.6,22.2,1.9,33.3,10.4%
OCc1nc2ccccc2[nH]1,5.6%,-4.5,-3.55,-27.2,14.1,3.3%
CC(=O)Nc1ccc2ccc3ccccc3c2c1,37%,9.25,15.8,-19.1,-4.35,23.7%
COc1ccc(-c2cc(=O)c3cccnc3[nH]2)cc1,30.1%,12.9,32.4,0.7,12.2,21.1%
CC(Oc1ccc2cc(C(=O)c3ccccc3)c(=O)oc2c1)C(=O)O (centres undefined),-4.25%,3.75,19.2,32.9,-0.1,44.9%
O=C1c2c(F)c(F)c(F)c(F)c2SC2=Nc3cccc4cccc(c34)N12,-17.5%,-3.8,-37.3,-14.5,-4.25,-37.8%
CC(=O)CC(C)=NCCCCN=C(C)CC(C)=O,-12.6%,-29.1,5.55,5.35,-25.2,-17.3%
